According to the supplement of paper PMC9262897, “Low-cost anti-mycobacterial drug discovery using engineered E. coli” (Nature Communications, 2022):
Structures can show the parent of a compound that is named as a salt. ± gives the standard deviation of the averaged measurements.

Test system: E. coli TESEC Mtb Alr
Experiment: growth (OD600 after 10 h); higher = more growth (less inhibition)
Settings: arabinose 10000000 nM; compound 0.1 mM; raw OD600 reference: median of DMSO wells […], cell-free background 0.052
Protocol: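 TESEC Mtb Alr E. coli (ΔaraC ΔtolC ΔentC Δalr ΔdadX, arabinose-inducible Mtb Alr) or the Alr+ wild-type control strain, grown in defined M9-fructose medium without D-alanine in 96-well plates with Prestwick library compounds at 0.1 mM and 1% DMSO. Low Alr induction is 0.1 µM arabinose and high induction is 10 mM arabinose.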

Structure (SMILES)	growth
CCNCC(O)c1cccc(O)c1 (centres undefined) [Etilefrine hydrochloride]	0.345 ± 0.023
COc1cccc(C2(O)CCCCC2CN(C)C)c1 (centres undefined) [Tramadol hydrochloride]	0.327 ± 0.016
C=CCN1CC[C@]23c4c5ccc(O)c4O[C@H]2C(=O)CC[C@@]3(O)[C@H]1C5 [Naloxone hydrochloride]	0.317 ± 0.026
O=c1[nH]c2ccccc2n1C1CCN(CCCC(c2ccc(F)cc2)c2ccc(F)cc2)CC1 [Pimozide]	0.307 ± 0.034
CC[C@@H](CO)NC(=O)[C@@H]1C=C2c3cccc4[nH]cc(c34)C[C@H]2N(C)C1 [Methylergometrine maleate]	0.359 ± 0.0099
C[C@]12Cc3c[nH]nc3C[C@@H]1CC[C@@H]1[C@@H]2CC[C@@]2(C)[C@H]1CC[C@]2(C)O [Stanozolol]	0.278 ± 0.018
CN1CCC2(C)c3cc(O)ccc3N(C)C12 (single isomer, unassigned; (-)) [(-)-Eseroline fumarate salt]	0.317 ± 0.021
C[C@@H]1O[C@@H](O[C@@H]2C=C3CC[C@@H]4[C@H](CC[C@]5(C)[C@@H](c6ccc(=O)oc6)CC[C@]45O)[C@@]3(C)CC2)[C@H](O)[C@H](O)[C@H]1O [Proscillaridin A]	0.267 ± 0.0065
COc1ccc(CN2CCNCC2)c(OC)c1OC [Trimetazidine dihydrochloride]	0.33 ± 0.019
C[N+]1(C)CCOC(O)(c2ccc(-c3ccc(C4(O)C[N+](C)(C)CCO4)cc3)cc2)C1 (centres undefined) [Hemicholinium bromide]	0.397 ± 0.015
OC(c1ccccc1)(c1ccccc1)C1CCNCC1 [Azacyclonol]	0.333 ± 0.035
CCN(C(C)=O)c1cccc(-c2ccnc3c(C#N)cnn23)c1 [Zaleplon]	0.298 ± 0.011
Cc1cc(C(C#N)c2ccc(Cl)cc2)c(Cl)cc1NC(=O)c1cc(I)cc(I)c1O (centres undefined) [Closantel]	0.145 ± 0.043
C[C@]12CC[C@H](O)C[C@H]1CC[C@@H]1[C@@H]2C[C@@H](O)[C@]2(C)[C@@H](C3=CC(=O)OC3)CC[C@]12O [Digoxigenin]	0.331 ± 0.011
COc1cc2c(c(OC)c1OC)-c1ccc(OC)c(=O)cc1[C@@H](NC(C)=O)CC2 [Colchicine]	0.322 ± 0.0069
C=C1C[C@@H]2[C@H](CC[C@]3(C)C(=O)CC[C@@H]23)[C@@]2(C)C=CC(=O)C=C12 [Exemestane]	0.129 ± 0.019
C=C1CC[C@@]2(O)[C@H]3Cc4ccc(O)c5c4[C@@]2(CCN3CC2CC2)[C@H]1O5 [Nalmefene hydrochloride]	0.327 ± 0.022
C[N+](C)(C)CCCCCCCCCC[N+](C)(C)C [Decamethonium bromide]	0.376 ± 0.022
CCn1cc(C(=O)O)c(=O)c2cc3c(cc21)OCO3 [Oxolinic acid]	0.0582 ± 0.0011
O=P1(N(CCCl)CCCl)NCCCO1 (centres undefined) [Cyclophosphamide]	0.314 ± 0.012
CC(CCc1ccccc1)NC(C)C(O)c1ccc(O)cc1 (centres undefined) [Nylidrin]	0.316 ± 0.013
NCCCNCCSP(=O)(O)O [Amifostine]	0.352 ± 0.011
CCC1(c2ccc(N)cc2)CCC(=O)NC1=O (centres undefined) [Glutethimide, para-amino]	0.383 ± 0.033
CCN(CC)C(C)C(=O)c1ccccc1 (centres undefined) [Amfepramone hydrochloride]	0.325 ± 0.016
C=C(C)[C@@H]1[C@H]2OC(=O)[C@@H]1[C@]1(O)C[C@H]3O[C@]34C(=O)O[C@H]2[C@]14C [Picrotoxinin]	0.351 ± 0.0093
CC1C=CC=CCCC=CC=CC=CC=CC(OC2OC(C)C(O)C(N)C2O)CC2OC(O)(CC(O)C(O)CCC(O)CC(O)CC(O)CC(=O)OC(C)C(C)C1O)CC(O)C2C(=O)O (centres undefined) [Nystatine]	0.345 ± 0.016
CC(C)CC(N(C)C)C1(c2ccc(Cl)cc2)CCC1 (centres undefined) [Sibutramine HCl]	0.35 ± 0.014
CCC1(CC)C(=O)C=CNC1=O [Pyrithyldione]	0.398 ± 0.025
CCN(C)C(=O)Oc1cccc([C@H](C)N(C)C)c1 [Rivastigmine]	0.342 ± 0.016
